In this test the test system is Trichuris muris adult worms. Kind of test: mean motility score (Paragon pixel variance) of adult worms (arbitrary units); higher = more motile worms, i.e. less anthelmintic effect; extreme values may be limits of the assay. The following applies: 100 µM; 24 h. As for the experimental part: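 Primary ex vivo screen of 409 approved drugs against adult Trichuris muris worms: one worm per well in RPMI-1640 with penicillin/streptomycin, 100 µM drug in 1% DMSO, 37 °C, 5% CO2 for 24 h. Motility was recorded with INVAPP (200-frame movies) and scored with the Paragon pixel-variance algorithm. Values are means of triplicate wells run on three occasions; levamisole was the positive control and DMSO the negative control.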
Take `CC(C)(C(=O)c1cccnc1)c1cccnc1` [metyrapone]: the mean motility score came to 3950.

In turn, `CCN1CCN(c2cc(-c3ccc(F)cc3)c3c(n2)CCCCCC3)CC1` [blonanserin] gave a mean motility score of 3080.

In the case of `CC1=NS(=O)(=O)c2cc(Cl)ccc2N1` [diazoxide], the mean motility score was determined as 3260.

`CCCCCCCCCCCCCCCCO` [cetyl alcohol] displayed a mean motility score of 1880.

`CCN(Cc1ccncc1)C(=O)C(CO)c1ccccc1` (stereo not given) [tropicamide] showed a mean motility score of 2030.

`CC(C)NCC(O)COc1cccc2[nH]ccc12` (stereo not given) [pindolol] showed a mean motility score of 4670.

For the molecule `Cc1nc2ccc(CN(C)c3ccc(C(=O)N[C@@H](CCC(=O)O)C(=O)O)s3)cc2c(=O)[nH]1` [raltitrexed], the mean motility score amounted to 3030.

`Oc1nc2ccccc2n1C1CCN(CCCC(c2ccc(F)cc2)c2ccc(F)cc2)CC1` [pimozide] returned a mean motility score of 0.

`CC1=C(/C=C/C(C)=C/C=C/C(C)=C/CO)C(C)(C)CCC1` [retinol] showed a mean motility score of 2970.

As for `CCOC(=O)N1CCC(=C2c3ccc(Cl)cc3CCc3cccnc32)CC1.Cl` [loratadine hydrochloride], the mean motility score was found to be 0.

With `Cl.Fc1ccc([C@@H]2CCNC[C@H]2COc2ccc3c(c2)OCO3)cc1` [paroxetine hydrochloride], the mean motility score was 1300.

For the molecule `CCN(CC)CCOC(=O)c1ccc(N)cc1.Cl` [procaine hydrochloride], the mean motility score was 3750.

As to `CCCc1cc(O)nc(S)n1` [propylthiouracil], the mean motility score amounted to 3720.

Molecule `O=C1c2cccc(O)c2C(=O)c2c(O)cccc21` [danthron] registered a mean motility score of 2660.

`CC(=O)Oc1cc(C(C)C)c(OCCN(C)C)cc1C.Cl` [moxisylyte hydrochloride] came in with a mean motility score of 1780.

In turn, `CCOc1ccccc1OCCN[C@H](C)Cc1ccc(OC)c(S(N)(=O)=O)c1.Cl` [tamsulosin hydrochloride] registered a mean motility score of 2890.

In turn, `CC(C)(F)C[C@H](N[C@@H](c1ccc(-c2ccc(S(C)(=O)=O)cc2)cc1)C(F)(F)F)C(=O)NC1(C#N)CC1` [odanacatib] showed a mean motility score of 3560.

For `CC(C)(C)NC(=O)[C@H]1CC[C@H]2[C@@H]3CC[C@H]4NC(=O)C=C[C@]4(C)[C@H]3CC[C@]12C` [finasteride], the mean motility score was determined as 2080.

`COC(=O)C1=C(C)NC(C)=C(C(=O)OCCN2CCN(C(c3ccccc3)c3ccccc3)CC2)C1c1cccc([N+](=O)[O-])c1.Cl` (stereo not given) [manidipine hydrochloride] returned a mean motility score of 1540.

On to `Oc1ncc(F)c(O)n1` [fluorouracil], for which the mean motility score was 3090.

Molecule `CN1CCC(=C2c3ccccc3C=Cc3ccccc32)CC1` [cyproheptadine] yielded a mean motility score of 417.

Molecule `COC(=O)C1=C(C)NC(C)=C(C(=O)OC)C1c1ccccc1[N+](=O)[O-]` [nifedipine] came in with a mean motility score of 1260.

`COc1ccc2cc(CCC(C)=O)ccc2c1` [nabumetone] came in with a mean motility score of 2720.

In the case of `CNC1(C)[C@H]2CC[C@H](C2)C1(C)C.Cl` (stereo not given in full) [mecamylamine hydrochloride], the mean motility score was determined as 3150.

In the case of `OCc1ccccc1` [benzyl alcohol], the mean motility score was determined as 2390.

In turn, `CCCc1nc(C)c2c(=O)nc(-c3cc(S(=O)(=O)N4CCN(CC)CC4)ccc3OCC)[nH]n12` [vardenafil] had a mean motility score of 2160.

`CC12CC3CC(C)(C1)CC(N)(C3)C2.Cl` [memantine hydrochloride] registered a mean motility score of 2620.

`OCCN(CCO)c1nc(N2CCCCC2)c2nc(N(CCO)CCO)nc(N3CCCCC3)c2n1` [dipyridamole] had a mean motility score of 2870.

With `CO/N=C(\C(=O)N[C@@H]1C(=O)N2C(C(=O)[O-])=C(COC(N)=O)CS[C@H]12)c1ccco1.[Na+]` [cefuroxime sodium], the mean motility score was 2610.

The molecule `NC[C@H](O)c1ccc(O)c(O)c1` [noradrenaline] had a mean motility score of 3120.

In turn, `Cl.O=C1CC2(CCCC2)CC(=O)N1CCCCN1CCN(c2ncccn2)CC1` [buspirone hydrochloride] displayed a mean motility score of 4250.

For `CNC(=O)c1cc(Oc2ccc(NC(=O)Nc3ccc(Cl)c(C(F)(F)F)c3)cc2)ccn1` [sorafenib], the mean motility score was found to be 781.

The molecule `CCCCC1C(=O)N(c2ccccc2)N(c2ccccc2)C1=O` [phenylbutazone] displayed a mean motility score of 1530.

With `CCO[C@@H](Cc1ccc(OCCc2ccc(OS(C)(=O)=O)cc2)cc1)C(=O)O` [tesaglitazar], the mean motility score was 3880.

For the molecule `CC[N+](C)(C)c1cccc(O)c1.[Cl-]` [edrophonium chloride], the mean motility score was found to be 2890.

As for `Nc1cc(C(F)(F)F)c(-c2cc(N3CCOCC3)nc(N3CCOCC3)n2)cn1` [buparlisib], the mean motility score worked out at 3960.

As for `CSc1ccc(C(=O)c2nc(O)[nH]c2C)cc1` [enoximone], the mean motility score amounted to 1970.

Molecule `Cc1cc2cc3c(C)cc(=O)oc3c(C)c2o1` [trioxsalen] had a mean motility score of 2070.

`NCCCC[C@H](N[C@@H](CCc1ccccc1)C(=O)O)C(=O)N1CCC[C@H]1C(=O)O` [lisinopril] showed a mean motility score of 1970.

In turn, `Cc1ccc(S(=O)(=O)O)cc1.Clc1cccc(Cl)c1NC1=NCCN1` [clonidine p-toluenesulfonic acid] returned a mean motility score of 3620.

The values above are taken from the supplement of paper PMC10503962.
